The campaign covered roughly 48,000 compounds. About 13,000 (27%) showed an effect of 50% or more. Some of the results follow.
System: Wolbachia pipientis
Experiment: Anti-Wolbachia Cell-Based Screen
Type: functional
Design: scale not given: in the data most compounds retested in dose-response had high values
Settings: 5 µM

Compound	Percent Effect [%]
O=C(CC1CCc2ccccc21)NC1(C(=O)O)CCCC1 (configuration not stated)	9.016
Cc1nccn1C1CCCN(C(=O)c2ccnc(-n3ccnc3)c2)C1 (configuration not stated)	102.3
COc1ccc(-c2noc(C(CC(C)C)N3CCCCC3=O)n2)cn1 (configuration not stated)	9.971
O=C(O)C1(Oc2cccc(F)c2)CCN(c2ccncc2)CC1	-29.88
Cc1noc(C(C)Nc2ccc3oc(C(C)C)nc3c2)n1 (configuration not stated)	8.094
CCc1nnc(Nc2cc(C)nc(C3CN(C(C)=O)CCO3)c2)s1 (configuration not stated)	108.4
COc1c(C2CCCN2C(=O)c2ccc3cc[nH]c3c2)c(C)nn1C (configuration not stated)	-0.02537
O=C(Cc1cccs1)NC1(C(=O)NCC2CC2)CCCC1	4.522
O=c1[nH]c(CN2CCOC(Cn3cccn3)C2)nc2ccccc12 (configuration not stated)	108.3
CCc1cc(N(C)Cc2[nH]nc3c2CCC3)nc(N2CCOCC2)n1	17.45
Cc1cccc(C(=O)NCCNCC2CNc3ccnn3C2)c1 (configuration not stated)	-9.397
Cc1cc(C(=O)Nc2cc(C3CC3)n[nH]2)c2c(C)nn(C)c2n1	94.33
Cc1ccccc1CN(C)C(=O)CN1CCOC(Cn2cccn2)C1 (configuration not stated)	111
Cc1cc(C)nc(N2CCC(c3cccc(CCC(=O)O)n3)CC2)n1	80.96
Cc1nc2ccccc2nc1CN1CCCCC1Cn1cccn1 (configuration not stated)	-6.205
O=C(c1ccnnc1)N1C[C@@H](OCc2cccnc2)[C@H]2OCCC[C@H]21	85.61
CC(C)c1nc2n(n1)CC(NCc1cc3ccccc3o1)CC2 (configuration not stated)	-25.06
Cc1cncnc1C1CCN(C(=O)CN(C)C)CC1	107.4
O=C(C1CCC1)N1CCC2(COCc3cnc(N4CCOCC4)nc32)C1 (configuration not stated)	-15.94
CCCn1ncc(CN2C[C@@H]3CCCN3C[C@@H]2Cc2ccccc2)c1C	119.2
CC(Cn1ccnc1)NC1CCN(Cc2cccc(O)c2)CC1 (configuration not stated)	-6.042
Cc1cc(CN2C[C@H]3CC[C@@H]2CN(Cc2c(C)noc2C)C3)ccc1F	-0.5585
COc1ccc(F)cc1C(=O)N1C[C@H]2CC[C@@H]1CN(c1ncccn1)C2	11.2
CN(C)C(=O)N1CCOCC2(CCN(c3ccccn3)C2)C1.O=C(O)C(F)(F)F (configuration not stated)	-12.67
COc1cccc(OCCc2nc3c(cc2C(N)=O)CCC3)c1	92.52

Compound	Percent Effect [%]
Cn1cc(CN2CCCC3(CCN(C(=O)c4cnccn4)C3)C2)cn1.O=C(O)C(F)(F)F.O=C(O)C(F)(F)F (configuration not stated)	-36.61
O=C1Nc2ccccc2CNC12CCN(CC1CCNC1)CC2 (configuration not stated)	113.7
Cc1cccc(CN2C[C@@H](CN3CCCN(C)CC3)C[C@H](CO)C2)n1	-14.48
Cc1ccc(S(=O)(=O)N2C[C@H]3C[C@H](NC(=O)c4ccnn4C)[C@H]3C2)cc1	-12.92
CC(CNC(=O)N1CCNC(=O)CC1)Cc1cccs1 (configuration not stated)	17.79
CCC(NCc1nccn1C)c1nc(C(F)(F)F)cs1 (configuration not stated)	20.15
CC(NC(=O)N1CCC(OCc2ccccc2)CC1)c1nncn1C (configuration not stated)	-3.035
CN(Cc1ccccn1)C(=O)CNC(=O)N1CCc2ccccc2C1	97.17
Cc1ccn(CCNc2ncnc3c2CCN(S(C)(=O)=O)CC3)n1	5.573
O=C1CN(Cc2cn(CC3CCCN(C4CCSCC4)C3)nn2)CCN1 (configuration not stated)	-21.26
COCCN1C[C@@H]2CN(c3cc(OC)ncn3)CCC[C@]2(C(=O)O)C1.O=C(O)C(F)(F)F	-26.02
Cc1cc(C)n(CC2CCCCN2C(=O)c2ccc(C(N)=O)cc2)n1 (configuration not stated)	111.1
CC1C(=O)Nc2cccnc2N1S(=O)(=O)c1cc(F)cc(F)c1 (configuration not stated)	-12.84
c1cnn([C@@H]2CN(Cc3nccs3)[C@@H]3CCCO[C@@H]32)c1	-0.08077
CN(CCCc1nccn1C)C(=O)C1CCN(C(=O)C2CCC2)CC1	9.591
CCC(NCc1ccccc1)c1ccccc1OCC(=O)NC (configuration not stated)	-0.2413
O=C(Nc1ccc(-n2cccn2)cc1)N1CCOCC(O)C1 (configuration not stated)	0.445
CC(=O)N1CCCC1c1nccnc1Nc1ncccn1 (configuration not stated)	114.6
CS(=O)(=O)CC(=O)NCC1OCCc2cn(CC3CC3)nc21 (configuration not stated)	-2.36
O=C(CN1CCC2(CCCN(CCO)C2=O)C1)NCCc1ccccc1 (configuration not stated)	3.055
CC(C)N(C)C(=O)CN1C(=O)OC[C@@H]1c1ccccc1	-15.23
N#Cc1cccnc1NCCNC(=O)NCCSC(F)(F)F	18.52
COCC(O)CN(C)c1ccnc2cc(Br)ccc12 (configuration not stated)	92.3
CN1C[C@@H](O)[C@]2(CCN(C(=O)OCc3ccccc3)C2)S1(=O)=O	96.78
O=C(NC1COC2(CCN(CC3CCC3)CC2)C1)c1ccccn1.O=C(O)C(F)(F)F (configuration not stated)	9.161

Compound	Percent Effect [%]
O=C(C1CC=CC1)N1C[C@@H]2CN(Cc3ccsc3)CCO[C@@H]2C1.O=C(O)C(F)(F)F	1.635
O=C(CCn1cccn1)NCCOc1ccc2c(c1)OCO2	104.8
N#Cc1cccnc1N1CCCN(C(=O)CCn2cccn2)CC1	107
CN(Cc1cccnc1)Cc1cncc2c1CCN(c1ccccn1)C2.Cl.Cl.Cl	98.43
CN(CCn1ccc2ccccc21)C(=O)CS(C)(=O)=O	-3.366
COCCOCCNC(=O)N1CCc2c(F)ccc(F)c2C1	-0.5371
O=S(=O)(N1CCCC1)N1CCCCC1CCc1ccccc1 (configuration not stated)	1.463
Cc1nc(C)n(CC2CCCN2Cc2cnc(C)s2)n1 (configuration not stated)	-0.1768
O=C(O)C(F)(F)F.c1cnc(N2CCO[C@H]3CN(Cc4csnn4)C[C@H]32)cn1	6.84
CCn1ccnc1CN1CCOC(CNc2cccnn2)C1 (configuration not stated)	10.18
Cc1noc(C)c1CNC(=O)Nc1ccc(N2CCOC(C)C2)cc1 (configuration not stated)	95.8
Cc1cc(C(=O)NCC2CCC3(CC2)OCCO3)[nH]n1	-25.64
O=C(NCCN1CCCCCC1=O)c1ccn(-c2ccc(F)cc2)n1	0.8221
NC(=O)c1cccc2nc([C@H]3CCN(Cc4ccccn4)C3)[nH]c12	-3.203
Cc1cnn(C2CCCN(C(=O)Cc3ccc(-n4cccn4)cc3)C2)c1 (configuration not stated)	-1.818
CC(C)CCNc1nnc(C(C)C)s1	-2.433
COc1ccc(-c2cccc(-c3ccn(CCN(C)C)n3)c2)nn1	-17.53
CC(C)N(C)CCNC(=O)N(C)CC1CCOCC1	-11.44
COc1ccc2c(c1)C(=O)N(C)C1(CCN(CC3CC3)CC1)N2	-12.56
CC(=O)NCc1ccc(C(=O)N2CCCC2c2cnn(C)c2)s1 (configuration not stated)	110.6
COCC(NC(=O)c1cc[nH]n1)c1cccc(C(F)(F)F)c1 (configuration not stated)	-1.057
CN(C)CCn1ccc(NC(=O)NC(C)(C)c2nccs2)n1	4.261
CN(Cc1ccccc1-n1cccn1)c1nc(N)nc2c1CCNCC2	7.066
Cc1cnc(CN(Cc2ccccc2)CC(O)c2cccs2)cn1 (configuration not stated)	-0.3476
COCc1cc(NCc2ccccc2OC)ncn1	-8.883

Compound	Percent Effect [%]
Cc1ccnc(C(NC(=O)c2sc(C)nc2C)C2CC2)n1 (configuration not stated)	-13.48
Cc1ccccc1CNC(=O)Cc1c(C)nc2cc(=O)[nH]n2c1C	1.807
Cc1cccc(I)c1C(=O)NCc1ncc[nH]1	-11.65
CCOC1CCN(C(=O)c2cnn(-c3ccccc3Cl)c2)CC1	-5.801
CC(C)OCCS(=O)(=O)N1CCN(Cc2cccn2C)CC1	-8.582
Cc1cnc(CN2CCC(N(C)Cc3noc(C4CC4)n3)C2)o1 (configuration not stated)	113
Cc1cc(C)n(CC2CN(Cc3nc(-c4ccoc4)no3)CCO2)n1 (configuration not stated)	9.322
COC[C@@H]1CN(C)C(=O)[C@@H]2CCN(Cc3ccco3)CC[C@H]12	-1.368
O=C(NC1CCC(C(=O)N2CCSCC2)CC1)N1CCOCC1 (configuration not stated)	-2.912
CC(C)NC(=O)[C@@H]1CN(C)C[C@]12COc1ccc(F)cc1C2=O	126.3
CCC[C@H]1CN(Cc2ccc(N(C)C)nc2)C[C@@H]1NS(=O)(=O)CC	9.48
COCC(=O)NC[C@@]1(COc2cnccn2)C[C@@H](O)[C@@H](O)C1.Cl	-5.232
O=C1N(C2CCCCC2)CCCC12CCN(S(=O)(=O)c1cccnc1)C2 (configuration not stated)	14.14
O=C(NCCNc1cnccn1)N1CCCC(N2CCCC2)C1 (configuration not stated)	106
CCC[C@H]1CN(CCCO)C[C@@H]1NC(=O)Cn1cc(C)cn1	-8.445
CC(=O)N1CCC(C(=O)NCCN2CCCCC2)CC1	12.8
Cn1cnc2c1CCN(Cc1csc(C3CCCCC3)n1)C2	104.6
CCCOc1ccc(Cl)cc1CNc1ncnc2oc(C)nc12	-1.031
CCS(=O)(=O)CCCN1CCSCC1c1ccc(Cl)cc1 (configuration not stated)	4.065
CC1CCC(NCCCN2CCOCC2)CC1 (configuration not stated)	-18.43
Cc1nc2[nH]cnc(NCCCN3CCOCC3)c-2n1	111.6
CCN(Cc1nc(COC)no1)Cc1cccnc1NC	-1.287
